# Measured values as given in ChEMBL document CHEMBL1157539, “Thousands of chemical starting points for antimalarial lead identification” (Nature, 2010).
# Non-standard residues stand in square brackets, D forms with d. Residues, ends and D or L forms follow the SMILES beside them. *: point of attachment. Butanoyl(4-(4-HOPh)) = O=C(CCCc1ccc(O)cc1)*
# How the values were obtained:
# Format in all cases: functional
# Plasmodium falciparum [1] = experiment: GSK_TCMDC: Inhibition of Plasmodium falciparum 3D7 in whole red blood cells, using parasite LDH activity as an index of growth. Test compounds present at 2uM
# Plasmodium falciparum [2] = experiment: GSK_TCMDC: Inhibition of Plasmodium falciparum Dd2 in whole red blood cells, using parasite LDH activity as an index of growth. Test compounds present at 2uM
# HepG2 = experiment: GSK_TCMDC: Percent inhibition of human HepG2 cell line. Test compounds present at 10uM.
SMILES,Inhibition (Plasmodium falciparum [1]),Inhibition (Plasmodium falciparum [2]),Inhibition (HepG2)
O=C(Nc1cccc(CN2CCCN(Cc3cccc(Cl)c3)CC2)c1)c1ccc(Br)cc1.O=C(O)C(F)(F)F,92%,16%,38%
O=C(/C=C/c1ccc(Cl)c(Cl)c1)NCCCCCN1CCCN(C(=O)Nc2ccc(F)c(Cl)c2)CC1,95%,0%,31%
Cc1[nH]c2ccccc2c1C(=O)C(C)Sc1nnc(-c2ccccc2Br)[nH]1 (stereo not drawn),100%,100%,0%
CCOC(=O)c1c[nH]c2c(ccc3ccccc32)c1=O,96%,96%,0%
C=CCc1cc(C2CCN(CCCCNC(=O)c3ccc(-c4ccc(C#N)cc4)cc3)CC2)c(OCC(N)=O)c2c1CCCC2,100%,92%,43%
COc1ccc(-c2ccc(NC(=O)c3cccc(Cl)c3)cc2)cc1CNC(C)C.O=C(O)C(F)(F)F,100%,88%,26%
CCc1ccc(-n2cc(C(=O)c3cc(Br)ccc3O)cc(C#N)c2=O)cc1,97%,30%,9%
Cc1cccc2nc(-c3cccc(-c4cccc(NC(=O)c5c[nH]cn5)c4)c3)[nH]c12,100%,91%,2%
Cc1ccc(/C=C/C(=O)NCCCCCN2CCN(C(=O)Nc3ccc(Cl)c(C(F)(F)F)c3)CC2)cc1,93%,0%,10%
O=C(NCC(=O)N1CCC[C@H]1C(=O)O)[C@@H](Cc1ccccc1)NC(=O)[C@@H]1CCCN1C(=O)CCCc1ccc(O)cc1 ({Butanoyl(4-(4-HOPh))}-P[dF]GP-OH),81%,1%,1%
N#Cc1cccc(-c2cnc(N)c(-c3nc4cc(S(N)(=O)=O)ccc4[nH]3)c2)c1,100%,99%,16%
COc1ccc2c(c1)c(C1CCN(CCCCNC(=O)c3ccc(-c4ccc(C(F)(F)F)cc4)cc3)CC1)cn2C(C)C,99%,21%,26%
Cl.N=C(N)NN=Cc1c2ccc(Cl)cc2c(Cl)c2ccc(Cl)cc12,100%,90%,28%
Cc1cc(CNCCCCCCNCc2ccc(-c3ccccc3)cc2)ccc1O,98%,0%,90%
c1ccc(Oc2ccc(Nc3ccnc4cc(-c5csc(CNCCN6CCOCC6)n5)ccc34)cc2)cc1,100%,99%,0%
Cc1nc2ccccn2c1C1(O)C(=O)Nc2c(Cl)cc(Cl)cc21 (stereo not drawn),95%,62%,0%
CCC[C@@H](C(=O)NCCc1cccc(OC)c1)N1C(=O)c2c(ccc(OC)c2OC)C1C(=O)Nc1c(C)cccc1C (stereo partly drawn),94%,32%,6%
COc1ccc(CNCc2cccc(-c3ccc(-c4nc5cccc(C)c5[nH]4)cc3)c2)cc1.O=C(O)C(F)(F)F,100%,70%,23%
Nc1nc(N)c2c(ccc3c2ccn3Cc2ccc(-c3ccccc3)cc2)n1,98%,93%,100%
Cc1cc(F)ccc1-c1nc(NCCCN2CCCC2=O)nc2c1ccc(=O)n2-c1c(F)cccc1F,88%,80%,0%
CC(=O)Nc1ccc(S(=O)(=O)N2CCN(c3nc(NC4CCCC4)c4ccccc4n3)CC2)cc1,88%,2%,7%

SMILES,Inhibition (Plasmodium falciparum [1]),Inhibition (Plasmodium falciparum [2]),Inhibition (HepG2)
c1ccc2[nH]c(-c3ccc(-c4ccc(CN5CCN(c6ccncc6)CC5)cc4)s3)nc2c1,100%,100%,25%
COCCNCc1cccc(-c2cccc(CNC3CCN(Cc4ccccc4)CC3)c2)c1.O=C(O)C(F)(F)F,100%,99%,28%
Cc1nc2cc(/C=C/C(=O)NC3CCC(CCN4CCc5ccc(C#N)cc5CC4)CC3)ccc2[nH]1.Cl (stereo not drawn),88%,21%,7%
Cl.Nc1ccc(Nc2ccnc3ccc(C(F)(F)F)cc23)cc1O,98%,59%,1%
CN(CCCN(C)c1cc(NC(=O)c2cccc(F)c2)ccn1)Cc1cccc(O)c1.O=C(O)C(F)(F)F,92%,4%,0%
Cc1cccc2nc(-c3ccc(-c4ccc(NC(=O)Nc5ccc(Cl)cc5)cc4)s3)[nH]c12,100%,100%,78%
Cc1cc(C2CCN(CCCCNC(=O)c3ccc(-c4ccc(C(F)(F)F)cc4)cc3)CC2)c(C)cc1OCCO,99%,3%,31%
Fc1ccc2[nH]c(-c3ccc(-c4ccc(CNCCN5CCNCC5)cc4)cc3)nc2c1.O=C(O)C(F)(F)F,96%,70%,94%
Cc1sc(CNCCCNc2cc(=O)c3ccccc3[nH]2)cc1Br,100%,83%,12%
COC(=O)c1ccc(CCCNCC(O)c2cccc(C(F)(F)F)c2)cc1 (stereo not drawn),97%,88%,0%
CCOc1ccc2nc3cc([N+](=O)[O-])ccc3c(N)c2c1,99%,100%,67%
COc1ccc2nccc([C@@H](O)CN3CCC(NCC4COc5ccccc5O4)CC3)c2c1.O=C(O)C(=O)O (stereo partly drawn),98%,94%,17%
COc1cccc(OC)c1C(=O)Nc1cccc(-c2nn3ccccc3c2-c2ccnc(Nc3cccc(F)c3)n2)c1,95%,38%,3%
Cn1c(=O)c2nc(-c3ccc(Cl)cc3)nnc2n(CCCC#N)c1=O,99%,98%,6%
CC(=O)Nc1ccc(C(=O)Nc2cccc(-c3cccc(-c4nc5ccccc5[nH]4)c3)c2)cn1,100%,100%,3%
CCN(CC)CCNc1ccnc2[nH]c3ccc(C)cc3c12,100%,81%,9%
O=C(Cn1c(=O)cnc2ccccc21)Nc1cccc(C(=O)Nc2cccc(C(F)(F)F)c2)c1,90%,66%,0%
Fc1ccc2[nH]c(-c3ccc(-c4ccc(CNCCc5ccncc5)cc4)cc3)nc2c1.O=C(O)C(F)(F)F,100%,97%,23%
CC(C)CNCc1ccc(-c2cccc(-c3nc4ccccc4[nH]3)c2)cc1.O=C(O)C(F)(F)F,99%,98%,53%
c1cn(-c2ccc(CNc3nccc(Nc4ccc(OCCN5CCOCC5)cc4)n3)cc2)cn1,100%,3%,2%
NC(=O)c1cccc(-n2ccc3cc(CNC4Cc5ccccc5C4)ccc32)c1.O=C(O)C(F)(F)F,88%,7%,17%

SMILES,Inhibition (Plasmodium falciparum [1]),Inhibition (Plasmodium falciparum [2]),Inhibition (HepG2)
CS(=O)(=O)c1ccc(CCNCc2ccc(-c3ccc(CNC4Cc5ccccc5C4)cc3)nc2)cc1.O=C(O)C(F)(F)F,100%,80%,18%
CC1(C)N=C(N)N=C(N)C1c1ccc(Cl)cc1.Cl (stereo not drawn),96%,0%,16%
Fc1ccc2[nH]c(-c3cccc(-c4cccc(CNCC5CCCO5)c4)c3)nc2c1.O=C(O)C(F)(F)F (stereo not drawn),99%,94%,40%
CC(C)(C)CNCC(C)(C)c1nc(-c2ccc(Cl)c(O)c2)c(-c2ccncc2)[nH]1.Cl,100%,98%,42%
NC(CC1CC(=O)N1CC(=O)O)C(=O)O (stereo not drawn),95%,0%,56%
CCN(CC)CCNc1ccnc2[nH]c3ccc(I)cc3c12,100%,95%,14%
COc1ccc(-c2ccc(NC(=O)c3cccc(F)c3)cc2)cc1CN1CCCN(C)CC1.O=C(O)C(F)(F)F,100%,49%,32%
CCOc1cc(NC(=O)Nc2ccnc3ccccc23)cc(OC)c1.Cl,98%,73%,0%
COc1ccc2c(=NN=C(C)c3ccccn3)cc(C)[nH]c2c1,100%,51%,33%
O=C(NCC1CCC(CNCCc2ccccc2)CC1)Nc1ccc(Cl)c(Cl)c1 (stereo not drawn),96%,0%,24%
CC(C)(CNCc1cc(Cl)cc(Cl)c1)c1nc(-c2ccnc(N)n2)c(-c2ccc(Cl)c(O)c2)[nH]1.Cl,92%,2%,54%
CC(C)(C)c1ccc(CN2CCCCC(NC(=O)c3cc(-c4cccc(Cl)c4)cs3)C2)cc1.O=C(O)C(F)(F)F (stereo not drawn),96%,60%,11%
O=C(NCCCCN1CCC(c2ccc3c(c2OCc2ccncc2)CCCC3)CC1)c1ccc(NC(=O)c2ccc(Cl)cc2)cc1,100%,99%,62%
COc1ccc(CNCc2ccccc2)cc1-c1cccc(S(=O)(=O)NCCN2CCCC2)c1.O=C(O)C(F)(F)F,98%,36%,37%
O=C(Nc1ccc(Cn2ncc(N3CCCNCC3)c(Cl)c2=O)cc1)Nc1ccc(-c2ccccc2)cc1.O=C(O)C(F)(F)F,93%,51%,10%
CC(C)c1ccc(NC(=O)c2ccc(CN3CCCN(CC4CCCCC4)CC3)cc2)cc1.O=C(O)C(F)(F)F,90%,34%,50%
CCc1ccc(CN2CCC(CNC(=O)c3cc(-c4ccccc4Cl)cs3)C2)cc1.O=C(O)C(F)(F)F (stereo not drawn),98%,0%,14%
COc1cc2nc(N(C)Cc3cccc(I)c3)nc(N)c2cc1OC,100%,88%,7%
Cc1nc(C)c(C2CCC(c3ccc(Cl)cc3)CC2)c(O)c1Cl (stereo not drawn),98%,97%,37%
